GLP-1R inv ag: inverse agonists of human GLP-1 receptor | P43220 | 410,000 tested, 1.6% active | Potency, µM (series often up to 38.3 µM), without a hit: at the top dose activity change, negative = inhibition, actives largely listed as inhibitors | HEK293 GLP-1R CRE-luciferase, luminescence, 24 h; GLP-1R form is constitutively active; also: % is scaled to controls: 0 for no effect and ±100 for the full control effect; nearly all actives have a fitted effect of over 55% in size
Target sequence (P43220 whole entry, looked up): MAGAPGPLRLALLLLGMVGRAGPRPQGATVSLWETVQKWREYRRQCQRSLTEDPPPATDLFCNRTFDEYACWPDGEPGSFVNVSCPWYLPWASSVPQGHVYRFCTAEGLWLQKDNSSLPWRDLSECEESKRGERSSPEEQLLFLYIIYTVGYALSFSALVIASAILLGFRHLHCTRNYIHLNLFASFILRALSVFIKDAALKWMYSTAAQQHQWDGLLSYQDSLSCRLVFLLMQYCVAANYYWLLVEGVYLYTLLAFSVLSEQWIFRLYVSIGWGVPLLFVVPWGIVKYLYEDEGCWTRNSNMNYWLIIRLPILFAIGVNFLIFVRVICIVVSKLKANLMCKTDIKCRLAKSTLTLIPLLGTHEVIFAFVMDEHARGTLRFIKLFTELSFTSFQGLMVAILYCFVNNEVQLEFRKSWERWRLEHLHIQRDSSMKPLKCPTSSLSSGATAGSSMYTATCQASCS
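HEK293 cells stably co-expressing a cAMP-responsive luciferase reporter and constitutively active GLP-1R were seeded, incubated 12 h, then exposed to compounds for 24 h at 37 C. Luminescence was read 12 min after detection reagent; inverse agonists lower signal.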
PTHR1 ag: activates the human parathyroid hormone receptor PTHR1 | 410,000 tested, 0.075% active | HEK293 GP2 PTHR1 cells, GloSensor cAMP luminescence, 1 h | Potency, µM (doses to about 115 µM), inactives show at the highest dose activation, actives largely listed as activators | Q03431 | AID 743266; also: nearly all actives have a fitted effect of over 55% in size
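HEK-293-derived GP2 cells expressing PTHR1 and a GloSensor cAMP reporter, 3,000/well, plated overnight, given luciferin plus IBMX (each 0.5 mM as added) for 1 h at 37 °C, then compound for 1 h at 37 °C. Luminescence was read after 15 min at room temperature.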
GLP1R ag: GLP-1 receptor (human) agonism; P43220; HEK293 GLP-1R CRE-luciferase, luminescence, 4-6 h; cells express a hypersensitive GLP-1R form; Potency, µM (series often up to 45.6 µM), without a hit: at the top dose activation, actives largely listed as activators; 380,000 tested, 0.007% active; AID 624172; also: % of control where 0% means no effect
GLP1R cytotox: cytotoxicity in counter-screen for GLP-1R inverse agonists; HEK293 cAMP-luciferase reporter cells, luminescence, 24 h; Potency, µM (series often up to 38.3 µM), without a hit: at the highest dose activity change, negative = inhibition, most hits filed as inhibitors; 410,000 tested, 0.13% active; AID 624418;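 also: loss of luciferase light is scored as toxicity; % is scaled to controls: 0 for no effect and ±100 for the full control effect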
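A 23 nL compound transfer followed 12 hours of cell culture at 37 deg C; exposure then lasted 24 hr. Luciferase assay detection reagent was dispensed and plates read for luminescence after a 12 min room-temperature wait.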
Active calls of the source: *; i = inactive; ? = inconclusive; · = not tested or not shown; [ ] = remark or other dose. The list is not random: actives were taken first. Their share in the collection is about 1.7%. Calls follow the shape of the dose curve; as a rule, active = well fitted curve in the direction sought with a large enough effect; inconclusive = small, poorly fitted or top-dose-only effect, or another doubt; inactive = no such curve, though single readings can be large; an effect the other way counts as inactive or inconclusive. Potency is read from the fitted curve at half-maximal effect.

SMILES | GLP-1R inv ag | PTHR1 ag | GLP1R ag | GLP1R cytotox
COc1ccc2nc(N3CCN(C(=O)CS(=O)(=O)c4ccc(C)cc4)CC3)sc2c1 | -16.5% | -89.4% | · | -1.5%
N#Cc1ccc(Cn2cc(C=O)c3ccccc32)cc1 | 7.08µM* | -24.8% | 1.1% | -5.0%
N#CC(C#N)=NNc1ccc([N+](=O)[O-])cc1 | 2.24µM* | -0.9% | -10.4% | ?
CCCCCCCSc1cc(OC)c(CCNC)cc1OC | ? | -11.1% | -17.1% | ?
NC(Cc1ccc(Oc2cc(I)c(O)c(I)c2)c(I)c1)C(=O)O (stereo not given) | · | · | -3.8% | ·
CCC(=O)c1cn(Cc2ccc(C#N)cc2)c2ccccc12 | ? | i | 9.1% | 2.2%
O=c1c2ccccc2nc(-c2cccs2)n1-c1ccccc1 | 2µM* | i | 12.0% | -0.3%
C[C@@H]1CN([C@H](C)CO)C(=O)c2c(c3ccccc3n2C)-c2ccccc2CO[C@H]1CN(C)Cc1ccc(C(F)(F)F)cc1 | 5.01µM* | -24.6% | -3.5% | ?
COc1ccc(CNC(=O)Nc2nc(C(N)Cc3ccc(C(F)(F)F)cc3)cs2)cc1 (stereo not given) | ? | -3.0% | -7.8% | ?
CCOC(=O)C1CCCN(c2ccc([N+](=O)[O-])c3nonc23)C1 (stereo not given) | 20.7% | -22.7% | ? | 10µM*
Cc1ccc(N2CC(C(=O)Nc3cc(S(=O)(=O)N4CCCCC4)ccc3C)CC2=O)cc1 (stereo not given) | ? | -72.5% | 4.9% | 1.8%
CNCCCOc1ccc(Cl)cc1C(C)(C)C | 3.55µM* | i | 6.5% | ?
C[C@H]1CN([C@@H](C)CO)C(=O)c2cccc(NC(=O)Nc3ccc(C(F)(F)F)cc3)c2O[C@@H]1CN(C)C(=O)Nc1ccc(F)cc1 | 11.2µM* | -62.4% | -9.5% | ?
COc1ccc(CNCCC(c2ccc(F)cc2)c2ccc(OC)cc2)cc1 (stereo not given) | ? | -29.4% | 7.7% | ?
CC1=C(N2CC2)C(=O)C(CO)=C(N2CC2)C1=O | ? | i | -36.6% | 0.794µM*
CNC(C)Cc1ccc2c(c1)OCO2 (stereo not given) | · | · | -1.3%[110 µM] | ·
O=C(CNC(=O)OCc1ccccc1)NCC(=O)Nc1ccc(Br)cc1C(=O)c1ccccc1 | 0.7% | -24.5% | 3.9% | -2.1%
CO[C@@H](COC(N)=O)C1=C(N2CC2)C(=O)C(C)=C(N2CC2)C1=O | · | · | -0.9% | ·
O=C1C=CC(=O)C2C1C1(Cl)C(Cl)=C(Cl)C2(Cl)C1(Cl)Cl (stereo not given) | 3.16µM* | -17.9% | -3.3% | ?
On1ccccc1=S | 7.94µM* | -83.6% | -5.7% | -3.5%
C[C@@H]1CN([C@@H](C)CO)C(=O)c2c(c3ccccc3n2C)-c2ccccc2CO[C@H]1CN(C)S(=O)(=O)c1ccc(C(F)(F)F)cc1 | -11.9% | -47.5% | -0.7% | 2.4%
Cc1ccc(N(CCC#N)C(=O)CCl)cc1C | 2.82µM* | -4.0% | -1.1% | ?
C[N+](C)(C)CCOC(=O)C(O)(c1ccccc1)c1ccccc1 | · | · | 0.5% | ·
C/C(=N\NP(=S)(c1ccccc1)c1ccccc1)c1ccc(O)cc1O | 11.2µM* | -4.4% | 16.1% | 12.7%
CCOC(=O)c1ccc(N2C(=O)c3n[nH]c(-c4cccs4)c3C2c2ccc(Cl)cc2Cl)cc1 (stereo not given) | ? | -94.8% | -11.8% | ?
SMILES | GLP-1R inv ag | PTHR1 ag | GLP1R ag | GLP1R cytotox
COc1ccc(C(=O)NCCn2cc(SC(C)c3ccccc3)c3ccccc32)cc1OC (stereo not given) | ? | -38.1% | -5.0% | -14.0%
COc1ccc(CNCCC(c2ccc(F)cc2)c2ccc(OC(C)C)cc2)cc1OC (stereo not given) | 3.98µM* | i | 9.0% | ?
Nc1c(C(=O)NCC2CCCO2)c2nc3ccccc3nc2n1-c1ccccc1 (stereo not given) | ? | i | 0.8% | i
Cc1nc2ccccc2c(=O)n1-c1cccc(O)c1 | 24.3% | -20.3%[57.5 µM] | 14.7% | 17.4%
CCOC(=O)[C@]12Cc3cc(C)ccc3[C@H]1N(Cc1ccccc1)C(=O)c1ccccc12 | ? | -22.7% | -1.3% | 1.3%
Cc1ccc2c(c1)[C@]13CCCC[C@@H]1[C@@H](C2)N(C)CC3 | · | · | 7.8% | ·
O=c1c2ccccc2nc(-c2ccccc2Cl)n1-c1cccc(O)c1 | 0.891µM* | i | -0.8% | -4.7%
c1ccc(Nc2nc(NCC3CCCO3)c3ccccc3n2)cc1 (stereo not given) | 8.91µM* | -25.0% | -2.0% | ?
OC(c1ccccc1)(c1ccc(Cl)cc1)C1CN2CCC1CC2 (stereo not given) | 1.58µM* | 20.9% | 0.9% | ?
COCCCNC(=S)NCCCNc1nc2cc(C)cc(C)c2cc1C#N | 11.2µM* | -5.7% | 23.4% | -2.0%
Cc1ccc(Cn2nnnc2CN2CCC(n3nnc4cc(C(F)(F)F)ccc43)CC2)cc1 | 10µM* | -21.8% | -0.8% | -12.0%
CCOC(=O)C1=C(Cn2cnc3ccccc32)NC(=O)NC1c1cc(C)ccc1C (stereo not given) | ? | i | -6.4% | 11.2µM*
O=C(CNC(=O)OCc1ccccc1)Nc1ccc(Br)cc1C(=O)c1ccccc1 | 11.2µM* | i | -8.8% | -27.0%
CC12CC(c3ccccc3O1)N(C(=O)c1ccco1)C(=S)N2c1ccc(F)cc1 (stereo not given) | 10µM* | ? | -6.6% | ?
Cc1cc(NC(=O)c2cc(-c3cccc(Cl)c3)on2)nn1Cc1ccc(Cl)cc1 | -14.6% | -42.3% | · | -1.6%
Cc1ccc(-c2nc3ccccc3c(=O)n2-c2cccc(O)c2)cc1 | 1.78µM* | i | 13.8% | -2.5%
COc1ccc2c(c1)CCc1c(C(=O)Nc3c(C)nn(Cc4ccccc4C)c3C)noc1-2 | 10µM* | -90.1% | · | -2.3%
O=Cc1cn(Cc2cccc([N+](=O)[O-])c2)c2ccccc12 | ? | -22.9% | -5.1% | -39.0%
Cc1cccc(Cn2cc(C=O)c3ccccc32)c1 | 3.98µM* | -23.0% | 9.6% | -6.9%
CCCCCCC(=O)O[C@H]1CC[C@H]2[C@@H]3CCC4CC(=O)C=C(C)[C@]4(C)[C@H]3CC[C@]12C (stereo not given in full) | · | · | -5.0% | ·
CCCCOc1ccc(CCN)cc1Cl | 0.5% | i | -0.5% | -6.3%
CO/C=C(/C(=O)OC)c1ccccc1Oc1cc(Oc2ccccc2C#N)ncn1 | · | · | 4.2%[96 µM] | ·
CCCCCSc1cc(OC)c(CCNC)cc1OC | 3.98µM* | -2.6% | -6.5% | ?
COc1ccc(NC(=O)c2c(C)nn(Cc3ccccc3Cl)c2Cl)cc1Cl | 10.6% | -25.1% | 6.4% | 7.8%
Cc1ccc(N2C(=O)/C(=C/N3CCN(C(=O)c4ccco4)CC3)C(=O)NC2=S)cc1C | -9.3% | i | -2.5% | -23.6%
CC(C)(C#CC(=O)O)OOC(c1ccccc1)(c1ccccc1)c1ccccc1 | 11.2µM* | -54.9% | -5.8% | -19.6%
COCCNCCOc1ccc(C(C)(C)c2ccccc2)cc1 | 10µM* | -4.5% | 9.0% | -4.7%

Assay outcomes (PubChem BioAssay)
